Here are results for twelve molecules from PubChem BioAssay (NCI).

About 83,000 compounds went through this panel and 20% of them were active in at least one assay; those are over-represented in the sample as a whole.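 Note: values are percent growth. 100 is the growth of untreated cells, values between 100 and 0 indicate rising inhibition; between -100 and 0 indicates cell death.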 A number with no mark means an inactive call. Activity calls are given as the source filed them. How the source made its calls: active means growth percent below 10; inactive means the rest.

Test systems include SK-MEL-2 melanoma; EKVX NSCLC; SN12C renal; UO-31 renal; TK-10 renal; ACHN renal; CAKI-1 renal; A498 renal; CCRF-CEM leukemia; MOLT-4 leukemia.
Holding throughout (assay): NCI-60 one-dose screen, 48 h (100 = growth as untreated, 0 = no growth, -100 = all killed)
Holding throughout (details): 10 µM unless noted

`O=c1[nH]c2cc(Cl)c(Cl)cc2n2cc3ncccc3c12`: the growth with SK-MEL-2 melanoma was 112%; in the assay on EKVX NSCLC, 82.3%; in the assay on SN12C renal, 83%; in the assay on UO-31 renal, 56.9%; with TK-10 renal it was 94.1%; in the assay with ACHN renal, 89.7%. Moreover, the growth is 59.9% with CAKI-1 renal, 73.6% in the assay on A498 renal, 52.1% in the assay with CCRF-CEM leukemia and 58.8% with MOLT-4 leukemia.

As for `CCn1cc(-c2ccnc(NCCNS(=O)(=O)c3cccc4ccccc34)c2)c(-c2cccc(O)c2)n1`, the growth with SK-MEL-2 melanoma was 111%; with EKVX NSCLC, 96.9%; in the assay with SN12C renal it was 96.7%; with UO-31 renal it was 90.3%; in the assay with TK-10 renal it was 114%; with ACHN renal it was 100%. In addition, the growth in the assay on CAKI-1 renal was 102%; with A498 renal, 91.5%; in the assay with CCRF-CEM leukemia it was 95%; in the assay on MOLT-4 leukemia, 93.1%.

In the case of `Cn1cc(-c2noc(-c3cn(C)c4ncc(F)cc34)n2)c2cc(Cl)ccc21`, the growth is 101% in the assay with SK-MEL-2 melanoma; 47.1% in the assay on EKVX NSCLC; 40.8% in the assay on SN12C renal; 53.3% in the assay on UO-31 renal; 28% in the assay with TK-10 renal; 10.2% in the assay with ACHN renal. The growth in the assay on CAKI-1 renal is 43.2%; in the assay with A498 renal, 69.2%; in the assay with CCRF-CEM leukemia, 99.7%; in the assay on MOLT-4 leukemia, 78.2%.

Regarding `Nc1cc(Cl)cc2cccnc12`, the growth in the assay with SK-MEL-2 melanoma is 119%; with EKVX NSCLC it was 102%; with SN12C renal, 91.1%; in the assay on UO-31 renal, 67.9%; in the assay on TK-10 renal, 109%; in the assay on ACHN renal, 102%. Moreover, the growth in the assay on CAKI-1 renal is 101%; in the assay with A498 renal, 116%; in the assay on CCRF-CEM leukemia, 55.7%; with MOLT-4 leukemia, 77.8%.

For the molecule `Cc1ccc(S(=O)(=O)n2cc(C(=O)C(=O)N3CCCCC3)c3ccccc32)cc1`, the growth was 90.6% in the assay with SK-MEL-2 melanoma; 74.8% in the assay on EKVX NSCLC; 85.3% with SN12C renal; 53.6% in the assay with UO-31 renal; 103% in the assay with TK-10 renal; 65.6% with ACHN renal. The growth with CAKI-1 renal was 58.9%; in the assay with A498 renal, 90.8%; in the assay on CCRF-CEM leukemia, 74.9%; in the assay on MOLT-4 leukemia it was 86.9%.

`O=C(CSc1nc2ccc([N+](=O)[O-])cc2[nH]1)Nc1ccc(F)c(Cl)c1`: the growth in the assay with SK-MEL-2 melanoma is -7.66% (active); in the assay with EKVX NSCLC it was 11.1%; in the assay with SN12C renal, 3.12% (active); with UO-31 renal, 3.59% (active); in the assay with TK-10 renal it was 25.1%; in the assay with ACHN renal, 16.9%. The growth was 9.26% (active) in the assay with CAKI-1 renal, -13.1% (active) with A498 renal, 19% with CCRF-CEM leukemia and 5.63% (active) in the assay on MOLT-4 leukemia.

As to `Cc1cc(C)c(S(=O)(=O)/N=c2/n(-c3ccccc3)nc3n2CCN3C2=NCCN2)c(C)c1`, the growth is 104% in the assay with SK-MEL-2 melanoma; 83% in the assay with EKVX NSCLC; 79.8% with SN12C renal; 61.2% in the assay with UO-31 renal; 92.5% in the assay on TK-10 renal; 90% with ACHN renal. Moreover, the growth with CAKI-1 renal is 74.4%; with A498 renal, 61.8%; in the assay on CCRF-CEM leukemia it was 83.7%; with MOLT-4 leukemia, 66.2%.

Consider `CCOC(CNC(=O)c1cccc([N+](=O)[O-])c1)OCC`, for which the growth in the assay on SK-MEL-2 melanoma was 97.2%; with EKVX NSCLC, 97.4%; in the assay on SN12C renal it was 92.7%; with UO-31 renal, 81.8%; with TK-10 renal it was 82.8%; in the assay with ACHN renal, 108%. Moreover, the growth with CAKI-1 renal is 89.9%; in the assay with A498 renal it was 84.5%; in the assay on CCRF-CEM leukemia, 111%; with MOLT-4 leukemia, 100%.

With `Nc1cc(NN=C(c2ccc(O)cc2)c2ccc(O)cc2)c([N+](=O)[O-])cc1[N+](=O)[O-]`, the growth in the assay with SK-MEL-2 melanoma was -93.6% (active); with EKVX NSCLC, 97%; in the assay with SN12C renal, 53%; in the assay on UO-31 renal it was -88.7% (active); in the assay on TK-10 renal it was 84.3%; in the assay on ACHN renal it was 18.1%. Besides, the growth in the assay with CAKI-1 renal was 90.7%; in the assay on A498 renal, 101%; in the assay on CCRF-CEM leukemia, 91.3%; in the assay with MOLT-4 leukemia, 69.5%.

With `CCOC(=O)c1nc2c3ccccc3ccn2c1C(=O)OC`, the growth with SK-MEL-2 melanoma is 102%; with EKVX NSCLC, 80.2%; with SN12C renal it was 96.9%; with UO-31 renal, 91.7%; in the assay on TK-10 renal, 81.1%; with ACHN renal, 94%. The growth is 97.2% in the assay on CAKI-1 renal, 64% in the assay on A498 renal, 88.2% with CCRF-CEM leukemia and 84.5% in the assay on MOLT-4 leukemia.

`Cc1ccc2c(n1)C(=O)C(Cl)=C(Nc1ccc(N3CCN(C)CC3)cc1)C2=O`: the growth is 68.4% with SK-MEL-2 melanoma; -81.8% (active) in the assay on EKVX NSCLC; -88.5% (active) with SN12C renal; -97.4% (active) in the assay with UO-31 renal; 100% in the assay on TK-10 renal; -93.8% (active) in the assay on ACHN renal. The growth is -100% (active) in the assay with CAKI-1 renal, 101% with A498 renal, -6.24% (active) in the assay with CCRF-CEM leukemia and -25.6% (active) with MOLT-4 leukemia.

For `O=C(NCCCNC(=O)OCc1ccc2cccc(O)c2n1)OCc1ccc2cccc(O)c2n1`, the growth in the assay on SK-MEL-2 melanoma is 71.3%; with EKVX NSCLC, 79.9%; in the assay on SN12C renal, 40.4%; in the assay with UO-31 renal, 26.9%; with TK-10 renal it was 49.6%; in the assay on ACHN renal, 19.8%. Further, the growth in the assay on CAKI-1 renal was 21%; in the assay on A498 renal, 60.9%; with CCRF-CEM leukemia, 6.81% (active); with MOLT-4 leukemia it was 21.7%.
